In PubChem BioAssay AID1159580 (chemical genetic matrix, 2015):
In all, about 5,500 compounds went through this assay and about 2,000 (36%) were called active. Not shown: some 18% with an inconclusive outcome. Rule as the data show it: active = normalized growth mostly below about 0.91 (no sharp cut-off); inconclusive = no clear call, values can overlap the other calls; inactive = mostly above about 0.92. Some of the results follow.

Test: chemical genetic growth profiling, strain panel (AID 1159580);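 also: tested at 20 µM; growth read once vehicle control cultures reached saturation at 30 °C; 1 = growth at the plate median or of vehicle wells; lower values mean less growth of the strain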
Settings: growth OD

Measured: normalized growth

CC[C@@]1(O)C[C@H](O[C@H]2C[C@H](N(C)C)[C@H](O)[C@H](C)O2)c2c(cc3c(c2O)C(=O)c2c(O)cccc2C3=O)[C@H]1C(=O)OC
active: S. cerevisiae deletion strains, locus YKL085W, strain MDH1 (second series), hits give low values 0.914 | S. cerevisiae deletion strains, locus YKL085W, strain MDH1, hits give low values 0.914 | S. cerevisiae deletion strains, locus YKL160W, strain elf1, hits give low values 0.873 | S. cerevisiae deletion strains, locus YKL190W, strain CNB1, hits give low values 0.876 | S. cerevisiae deletion strains, locus YKR001C, strain vps1, hits give low values 0.639 | S. cerevisiae deletion strains, locus YLL001W, strain dnm1, hits give low values 0.869 | S. cerevisiae deletion strains, locus YLL026W, hits give low values 0.908 | S. cerevisiae deletion strains, locus YLR027C, strain aat2, hits give low values 0.877 | S. cerevisiae deletion strains, locus YLR039C, strain RIC1, hits give low values 0.491 | S. cerevisiae deletion strains, locus YLR058C, strain SHM2, hits give low values 0.89 | S. cerevisiae deletion strains, locus YLR102C, strain apc9, hits give low values 0.901 | S. cerevisiae deletion strains, locus YLR221C, strain rsa3, hits give low values 0.855 | S. cerevisiae deletion strains, locus YLR262C, strain YPT6 (second series), hits give low values 0.649 | S. cerevisiae deletion strains, locus YLR262C, strain YPT6, hits give low values 0.462 | S. cerevisiae deletion strains, locus YLR268W, strain sec22, hits give low values 0.691 | S. cerevisiae deletion strains, locus YLR320W, strain mms22, hits give low values 0.245 | S. cerevisiae deletion strains, locus YLR330W, strain CHS5, hits give low values 0.873 | S. cerevisiae deletion strains, locus YLR342W, strain FKS1 (second series), hits give low values 0.769 | S. cerevisiae deletion strains, locus YLR342W, strain FKS1, hits give low values 0.862 | S. cerevisiae deletion strains, locus YLR370C, strain arc18, hits give low values 0.899 | S. cerevisiae deletion strains, locus YLR371W, strain rom2, hits give low values 0.846 | S. cerevisiae deletion strains, locus YLR418C, strain cdc73, hits give low values 0.69 | S. cerevisiae deletion strains, locus YML032C, strain rad52, hits give low values 0.241 | S. cerevisiae deletion strains, locus YML120C, strain ndi1, hits give low values 0.912 | S. cerevisiae deletion strains, locus YML124C, strain tub3, hits give low values 0.9 | S. cerevisiae deletion strains, locus YMR058W, strain fet3, hits give low values 0.818 | S. cerevisiae deletion strains, locus YMR078C, strain ctf18, hits give low values 0.724 | S. cerevisiae deletion strains, locus YMR129W, hits give low values 0.921 | S. cerevisiae deletion strains, locus YMR205C, strain PFK2, hits give low values 0.779 | S. cerevisiae deletion strains, locus YMR223W, strain ubp8, hits give low values 0.838 | S. cerevisiae deletion strains, locus YMR231W, strain pep5, hits give low values 0.918 | S. cerevisiae deletion strains, locus YNL067W, strain RPL9B, hits give low values 0.824 | S. cerevisiae deletion strains, locus YNL071W, strain lat1, hits give low values 0.815 | S. cerevisiae deletion strains, locus YNL209W, strain ssb2, hits give low values 0.871 | S. cerevisiae deletion strains, locus YNL233W, strain BNI4, hits give low values 0.861 | S. cerevisiae deletion strains, locus YNL248C, strain rpa49, hits give low values 0.309 | S. cerevisiae deletion strains, locus YNL250W, strain rad50, hits give low values 0.559 | S. cerevisiae deletion strains, locus YNL271C, strain bni1, hits give low values 0.916 | S. cerevisiae deletion strains, locus YNL298W, strain CLA4, hits give low values 0.898 | S. cerevisiae deletion strains, locus YNL307C, strain MCK1, hits give low values 0.864 | S. cerevisiae deletion strains, locus YNL322C, strain KRE1, hits give low values 0.893 | S. cerevisiae deletion strains, locus YNR052C, strain pop2, hits give low values 0.65 | S. cerevisiae deletion strains, locus YOL006C, strain TOP1, hits give low values 0.198 | S. cerevisiae deletion strains, locus YOL147C, strain pex11, hits give low values 0.837 | S. cerevisiae deletion strains, locus YOR069W, strain VPS5, hits give low values 0.895 | S. cerevisiae deletion strains, locus YOR070C, strain gyp1, hits give low values 0.898 | S. cerevisiae deletion strains, locus YOR083W, strain WHI5, hits give low values 0.81 | S. cerevisiae deletion strains, locus YOR106W, strain vam3, hits give low values 0.672 | S. cerevisiae deletion strains, locus YOR136W, strain idh2, hits give low values 0.894 | S. cerevisiae deletion strains, locus YOR144C, strain elg1, hits give low values 0.857 | S. cerevisiae deletion strains, locus YOR184W, strain ser1, hits give low values 0.591 | S. cerevisiae deletion strains, locus YOR265W, strain rbl2, hits give low values 0.917 | S. cerevisiae deletion strains, locus YOR270C, strain vph1, hits give low values 0.39 | S. cerevisiae deletion strains, locus YOR316C, strain cot1, hits give low values 0.915 | S. cerevisiae deletion strains, locus YPL051W, strain arl3, hits give low values 0.785 | S. cerevisiae deletion strains, locus YPL055C, strain LGE1, hits give low values 0.744 | S. cerevisiae deletion strains, locus YPL240C, strain hsp82, hits give low values 0.92 | S. cerevisiae deletion strains, locus YPL241C, strain CIN2, hits give low values 0.929 | S. cerevisiae deletion strains, locus YPR119W, strain clb2, hits give low values 0.901 | S. cerevisiae deletion strains, locus YPR163C, strain tif3, hits give low values 0.783 | S. cerevisiae deletion strains, locus YPR167C, strain met16, hits give low values 0.882 | S. cerevisiae deletion strains, strain wtn01, hits give low values 0.759 | S. cerevisiae strains, strain wild type, hits give low values 0.841
inactive: S. cerevisiae deletion strains, locus YKL068W, hits give low values 0.965 | S. cerevisiae deletion strains, locus YKR026C, strain gcn3, hits give low values 0.945 | S. cerevisiae deletion strains, locus YKR091W, strain srl3, hits give low values 0.945 | S. cerevisiae deletion strains, locus YLL041C, strain sdh2, hits give low values 0.944 | S. cerevisiae deletion strains, locus YLR113W, strain HOG1, hits give low values 1.02 | S. cerevisiae deletion strains, locus YLR258W, strain gsy2, hits give low values 0.929 | S. cerevisiae deletion strains, locus YLR357W, strain rsc2, hits give low values 0.939 | S. cerevisiae deletion strains, locus YLR384C, strain iki3, hits give low values 0.93 | S. cerevisiae deletion strains, locus YML016C, strain PPZ1, hits give low values 0.929 | S. cerevisiae deletion strains, locus YMR125W, strain sto1, hits give low values 1.05 | S. cerevisiae deletion strains, locus YMR263W, strain SAP30, hits give low values 0.92 | S. cerevisiae deletion strains, locus YMR307W, strain GAS1, hits give low values 0.601 | S. cerevisiae deletion strains, locus YNL153C, strain GIM3, hits give low values 0.94 | S. cerevisiae deletion strains, locus YNL183C, strain NPR1, hits give low values 0.926 | S. cerevisiae deletion strains, locus YNL322C, strain KRE1 (second series), hits give low values 0.922 | S. cerevisiae deletion strains, locus YNR049C, strain mso1, hits give low values 0.946 | S. cerevisiae deletion strains, locus YOL012C, strain htz1 0.351 | S. cerevisiae deletion strains, locus YOR001W, strain rrp6, hits give low values 0.934 | S. cerevisiae deletion strains, locus YOR061W, strain CKA2, hits give low values 0.89 | S. cerevisiae deletion strains, locus YOR080W, strain dia2, hits give low values 0.97 | S. cerevisiae deletion strains, locus YOR231W, strain MKK1, hits give low values 0.994 | S. cerevisiae deletion strains, locus YOR290C, strain snf2, hits give low values 0.932 | S. cerevisiae deletion strains, locus YPL078C, strain atp4, hits give low values 0.961 | S. cerevisiae deletion strains, locus YPL106C, strain sse1, hits give low values 1.04 | S. cerevisiae deletion strains, locus YPL256C, strain CLN2, hits give low values 0.963 | S. cerevisiae deletion strains, locus YPR141C, strain kar3, hits give low values 0.935
